# GPT2 inhibitor – GPT2 alanine aminotransferase inhibition; Q8TD30; Recombinant GPT2, coupled pyruvate oxidase/HRP Amplex Red fluorescence; Potency, µM (top dose mostly 57.7 µM), without a hit: at the highest dose activity change, negative = inhibition, actives largely listed as inhibitors; hit rate 0.25% among 100,000; AID 1671188; also: nearly all actives have a fitted effect of over 60% in size
# Target sequence (Q8TD30 whole entry, looked up): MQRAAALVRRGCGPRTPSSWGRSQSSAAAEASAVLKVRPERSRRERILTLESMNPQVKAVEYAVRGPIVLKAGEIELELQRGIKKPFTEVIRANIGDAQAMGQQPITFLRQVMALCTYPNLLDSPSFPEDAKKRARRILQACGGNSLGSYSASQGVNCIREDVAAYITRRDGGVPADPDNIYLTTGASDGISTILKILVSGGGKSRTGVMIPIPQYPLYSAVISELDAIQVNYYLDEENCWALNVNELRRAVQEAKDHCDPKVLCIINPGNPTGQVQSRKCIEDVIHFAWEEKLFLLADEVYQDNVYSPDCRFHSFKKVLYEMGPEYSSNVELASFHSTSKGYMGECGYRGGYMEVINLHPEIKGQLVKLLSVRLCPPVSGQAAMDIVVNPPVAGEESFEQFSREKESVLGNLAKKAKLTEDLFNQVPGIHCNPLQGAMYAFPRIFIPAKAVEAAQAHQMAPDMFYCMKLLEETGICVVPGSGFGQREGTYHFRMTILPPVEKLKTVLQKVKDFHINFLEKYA
#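 Recombinant GPT2 (10ng/uL) with 250uM a-KG and 2mM L-alanine, 30 min at room temperature, in HEPES pH 7.5 buffer. Pyruvate detected by pyruvate oxidase/HRP/Amplex Red fluorescence after 30 min in the dark; AOA (50uM) as positive control.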
# 3T3 cytotox – NIH 3T3 cell cytotoxicity; AID 1345082; hit rate 4.3% among 94,000; Potency, µM (doses to about 96.7 µM), for the others: at the highest dose activity change, negative = cytotoxicity, actives largely listed as inhibitors; NIH 3T3 viability, CellTiter-Glo ATP luminescence, 48-72 h; also: nearly all actives have a fitted effect of over 55% in size
#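 Cells were seeded at 400 per well, treated with pin-transferred compound, and kept 48 or 72 hr at 37 °C before CellTiter-Glo addition and luminescence imaging of cellular ATP.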
# FLuc inh – Photinus pyralis luciferase inhibition; Potency, µM (titrated, usually from 115 µM), most hits filed as inhibitors; hit rate 2.5% among 76,000; P08659; purified P. pyralis luciferase, luminescence, biochemical; AID 1347043; also: nearly all actives have a fitted effect of over 65% in size
#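 Luminescence read by CCD imager after adding enzyme (10nM final) to wells holding compound, titrated in qHTS. Substrates 10uM each D-luciferin and ATP; buffer 50mM Tris acetate pH 7.5, 10mM Mg acetate, Tween-20, BSA.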
# HEK293 tox – cytotoxic compounds in HEK 293 cells | HEK 293 viability, ATP luminescence (CellTiter-Glo), 48-72 h | Potency, µM (titrated, usually from 115 µM), without a hit: at the highest dose activity change, negative = cytotoxicity, hits mostly inhibitors | hit rate 6.6% among 94,000 | AID 1345083; also: nearly all actives have a fitted effect of over 60% in size
#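 Luminescence from cellular ATP, measured with CellTiter-Glo, indicates HEK 293 viability. Cells plated at 250 cells/well are treated with compound for 48 or 72 hr at 37 degree Celsius before reagent addition.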
# NPR1 antag – antagonists of human natriuretic peptide receptor Npr1 | HEK293 hNpr1 GloSensor cGMP, ANP-stimulated luminescence | Potency, µM (top dose mostly 46.3 µM), without a hit: at the highest dose activity change, negative = inhibition, usual class: inhibitors | hit rate 1.6% among 76,000; calls by dose curve; also: nearly all actives have a fitted effect of over 60% in size
#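 HEK293 cells stably expressing human Npr1 and cGMP GloSensor pGS-40F, loaded 2 h with 2% GloSensor reagent, given compound 30 min at room temperature. Luminescence read before and 20 min after 0.1 nM hNppA.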
# An asterisk follows results filed as active; i = inactive; ? = inconclusive; nt = no result given; ! = not confirmed by another sample; [ ] = remark or other dose. Compounds with a hit are over-represented: about 10% of the library has one in this group of screens. Unless noted, calls follow the shape of the dose curve; as a rule, active = well fitted curve in the direction sought with a large enough effect; inconclusive = small, poorly fitted or top-dose-only effect, or another doubt; inactive = no such curve, though single readings can be large; an effect the other way counts as inactive or inconclusive. % is scaled to controls: 0 for no effect and ±100 for the full control effect; potency is read from the fitted curve at half-maximal effect.
SMILES,GPT2 inhibitor,3T3 cytotox,FLuc inh,HEK293 tox,NPR1 antag
N#Cc1ccc(CN2CCCC3(C2)NC(=O)c2ccccc2O3)cc1 (stereo not drawn),3%[88.5 µM],?,i,89µM*,?
Cc1noc(C)c1-c1cccc(CCOc2cnc3c(ccn3CC(=O)O)c2)c1,-14%[88.5 µM],50µM*,i,?,-2%[70.6 µM]
Cc1cn2nc(C(=O)Nc3ccc(Cl)cc3)cc2c(N(C)Cc2ccccc2)n1,-4%,-20%,i,-17%,8%
O=[S+]([O-])(NC1CCN(c2ccnc3ccnn23)C1)c1ccccc1 (stereo not drawn),i,?,nt,?,nt
Cc1nn2c(c1-c1ccccc1OCc1ccccc1)N(C(=O)Cc1ccccc1)CCC2,-4%[88.5 µM],45µM*,i,79µM*,?
COc1ccccc1-c1cccc(CN2CCCC(C(=O)Nc3ccc(F)cc3)C2)c1 (stereo not drawn),i,?,nt,13µM*,nt
CCCNC(=O)N1CCCN(Cc2ccc3c(c2)OCO3)c2ccccc21,3%,?,i,?,-20%
CCN(Cc1nc(C)no1)C(=O)c1cc(COc2ccccc2F)[nH]n1,-6%,-2%,i,i,0%
CC(C)CNC(=O)c1ccc2c(c1)C1(CCCN(CC3CC3)C1)CN2C (stereo not drawn),-12%[88.5 µM],-4%[138 µM],i,?,2%[70.6 µM]
O=C(Cc1ccccc1)NC1CCN(c2ccc3nnc(C4CC4)n3n2)C1 (stereo not drawn),nt,-4%,nt,2%,nt
O=C1NCCCCCCN(Cc2ccc(C(F)(F)F)cc2)[C@H]2CCC[C@@H]12,2%,?,i,40µM*,-23%
COc1cc(CNC(=O)[C@@H]2COCC(=O)N2Cc2ccc(C)cc2)cc(OC)c1,i,-25%,nt,-6%,nt
O=C(NCCOc1ccccc1)c1nc2c(o1)CCN(Cc1ccc3[nH]ccc3c1)CC2,-10%[88.5 µM],?,i,71µM*,?
COc1ccc(-c2cc3c(=O)n(CCNC(=O)c4ccoc4)ccn3n2)cc1,i,-20%,?,22µM*,-12%
CN(C)c1cccc(NC(=O)Cc2c[nH]c3ncc(-c4cccnc4)cc23)c1,4%[88.5 µM],?,i,?,-25%[70.6 µM]
CCN1c2cc(C(=O)NCc3ccc(OC)c(OC)c3)ccc2C(=O)N2CCCCCC21 (stereo not drawn),i,?,i,45µM*,-10%
COc1ccc(CN2Cc3cc(NC(=O)c4ccc(Cl)cc4)ccc3OC(C)C2=O)c(OC)c1 (stereo not drawn),-17%,?,i,?,5%
COc1ccc2nc([C@H]3CCN(Cc4ccc(F)c(F)c4)C3)[nH]c2c1,4%[88.5 µM],?,i,?,-8%[70.6 µM]
COc1cccc(-c2ccc(C(=O)NCCNC(=O)c3ccc(C)cc3)cc2)c1,nt,-25%,nt,?,nt
Cc1cccc(NC(=O)Nc2ccc(C)n(CC(=O)NC(C)C)c2=O)c1,i,-24%,7.1µM*,?,-2%
COc1ccccc1-c1ccc(C(=O)N2CCC(C(=O)NCc3cccc(Cl)c3)CC2)cc1,-10%,?,nt,20µM*,nt
Cn1ncc2c(C(=O)NC3CCCCC3)cc(-c3ccc(F)cc3)nc21,nt,-10%[138 µM],nt,i,nt
COC(=O)CNC(=O)N1CCCCC1c1nc(CCOc2ccc(F)cc2)no1 (stereo not drawn),?,-12%,i,?,1%
Cc1ccc(NC(=O)N2Cc3[nH]cnc3C[C@H]2c2nc(-c3ccc(C)cc3)no2)cc1,2%[88.5 µM],100µM*,32µM*,?,-23%[70.6 µM]
CCS(=O)(=O)NCc1nc(-c2ccc(C)cc2)c(-c2ccccn2)[nH]1,?,?,i,?,-15%
CCC(C)NC(=O)c1cc2n(n1)CC(c1ccc3c(c1)OCO3)OC2 (stereo not drawn),1%,?,i,?,-6%
COc1ccc(NC(=O)N2C[C@@H](F)C[C@H]2C(=O)N2CCCCC2)cc1F,i,1%,i,-2%,3%
CCc1nn(-c2ccccc2)c(Oc2ccc(C)cc2)c1CCC(=O)N1CCSCC1,-15%,?,i,40µM*,-4%
Cn1nccc1CN1CCCC2(CC(c3cccc(C(F)(F)F)c3)=NO2)C1 (stereo not drawn),i,-26%,i,45µM*,0%
